Where “and” joins values, the source holds several entries; their conditions need not be identical. Equal values may be shown once. For some of these results: Potency and affinity values are given separately. Calls of active or inactive are those of the source. Unless noted, no rule for the calls is given here.

The values below come from PubChem BioAssay.

A short description of assay [1]: polyglutamine-triggered caspase-3 activation inhibitors, cell-based (AID 1583). Conditions: polyglutamine-induced caspase-3 activation, cell assay; stronger effect = higher value;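 tested at 10 µM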.
Assay [2] in a line: suppressors of polyQ aggregation in yeast, 75Q-TubU reporter (AID 1593). Conditions: Yeast 75Q polyglutamine aggregation reporter.
Assay [3] is described as follows: rescue of polyQ-huntingtin neuronal dysfunction in worms, whole organism, C. elegans mechanosensory neurons, N-terminal huntingtin (AID 1599). The settings on record: touch response, stronger effect = higher value.
The nature of assay [4]: inhibitors of mitochondrial cytochrome c release, biochemical, purified mitochondria (AID 1603).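 Also: mouse liver mitochondria challenged with calcium chloride; signal normalized to the plate average as 100%.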 The settings on record: stronger effect = lower value.
Assay [5] can be described thus: inhibitors of polyQ protein aggregation (AID 1604). Conditions: polyglutamine-induced protein aggregation inhibition assay; stronger effect = higher value; tested at 2.5 µM.
The nature of assay [6]: enhancers of glutamate uptake in motor neurons, MN-1 cell line (AID 1612).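 Also: tested at 1 µM final; 0% = mean of DMSO vehicle wells on each plate; positive means more glutamate uptake than control and negative means less.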 Conditions: MN-1 motor neuron cells, stronger effect = higher value.
Assay [7] in a line: suppressors of polyglutamine aggregation in yeast, 75Q-TubH (AID 1616). Conditions: S. cerevisiae 75Q-TubH polyglutamine aggregation suppression; stronger effect = higher value.
Assay [8] is described as follows: Cy5 fluorescence interference with SSB-bound oligo, artefact control for HCV NS3 helicase inhibitor project, biochemical, NIH Clinical Collection, E. coli SSB (AID 743268).
In assay [9] the test system is Hepatitis C virus NS3 helicase. Description: HCV NS3 helicase inhibitors, primary screen, biochemical, fluorescence polarization, NIH Clinical Collection (AID 743270). Conditions: NS3 helicase binding to Cy5-dT15 DNA, stronger effect = higher value, concentration not given here.
Assay [10] has as its target Single-stranded DNA-binding protein (Escherichia coli (strain K12)) (UniProt P0AGE0). Description: E. coli SSB displacement from DNA, counter-screen for HCV NS3 helicase inhibitor project, biochemical, fluorescence polarization, NIH Clinical Collection (AID 743271; in the data active = inhibition above about 28%). Conditions: stronger effect = higher value, concentration not given here.
Assay [11] can be described thus: fluorescence interference in NS3h assay format, artefact control for HCV NS3 helicase inhibitor project, biochemical, NIH Clinical Collection (AID 743272).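 Also: HCV NS3 helicase with a Cy5 labelled single stranded DNA probe.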 Conditions: fluorescence interference counterscreen, stronger effect = lower value.
Assay [12] is described as follows: modulation of C. elegans fzo-1 (AID 1259413).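 Also: fzo-1 mutant C. elegans worms in liquid wells.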 Conditions: C. elegans fzo-1 modulator screen, mean read-out; stronger effect = higher value.
Assay [13] can be described thus: viability rescue of complex I mutant cybrids, primary screen, cell-based, galactose medium, ATP luminescence (AID 1645843;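 active = z-score of at least 1.8 in each of two replicates, scored against plate mean and spread of sample wells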;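 also: positive z means more ATP and so rescue of galactose-driven cybrid death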). The settings on record: complex I mutant cybrid cells, 72 h, stronger effect = higher value.
Assay [14] concerns F380Y/beta1. Description: modulators of BK channel variants, profiling panel, selectivity assay, cell-based, U2OS BacMam, thallium flux, beta subunits (AID 1259406;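 active = thallium flux through the channel raised or lowered by more than 3 SD from vehicle-only wells, actives on both sides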;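 also: initial slope of Thallos dye fluorescence rise after thallium is added; log ratio against the mean of 0.3% DMSO vehicle wells on the same plate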). Conditions: at 30 µM.
The subject of assay [15] is F380Y/beta4. The assay is described as above. The settings on record: at 30 µM.
The test system of assay [16] is R275C/beta4. The assay is described as above. Conditions: at 30 µM.
Assay [17] deals with R275C/Slo1WT/beta2. The description is as above. The settings on record: at 30 µM.
The nature of assay [18]: hESC survival regulators, cell-based (AID 493140).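 Also: cells exposed to compounds for four days before counting.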 The settings on record: human embryonic stem cell survival screen; stronger effect = higher value.
A short description of assay [19]: liver-stage malaria parasite growth inhibition, primary screen, cell-based, HepG2, luciferase luminescence, HepG2 viability (AID 624349; in the data active = parasite load remaining mostly below about 12%, no sharp cut-off; inactive = mostly above about 10%;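 also: 100% = mean of DMSO negative control wells on the same plate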). Conditions: P. berghei liver stage in HepG2, luciferase luminescence, concentration not given here; parasite load remaining: stronger effect = lower value; viability: measured here: HepG2 viability without parasites.

Consider `O=C1NC(=O)C(c2ccccc2)(c2ccccc2)N1`, for which the inhibition was 5.01% in assay [1], -2.27% (inactive) in [9] and -2% (inactive) in assay [10]. For the same compound, in [2], the score was 1.42. In assay [3], this compound gave a rescue above control of 6.5. Moreover, the cytochrome c release ratio in assay [4] came to 0.9. In addition, the inhibition of aggregation in assay [5] worked out at 62.8%. For the same compound, the glutamate uptake change in assay [6] was -8.41%. The aggregation suppression score in [7] came to 1.74. In addition, the fluorescence ratio in assay [8] was 1.01 (inactive); in [11] it was 1 (inactive). Besides, the mean signal in assay [12] is 250 (inactive). For the same compound, the z-score in [13] was 0.08 (inactive) and 1.09 (inactive) and 0.395 (inactive). Also, the log fold change Tl+ flux in assay [14] is 0.0354 (inactive); in [15] it was 0.0289 (inactive); in assay [16] it was -0.0221 (inactive); in assay [17], 0.0271 (inactive).
Regarding `c1ccc2c(c1)CCCC2C1=NCCN1` (configuration not stated), the inhibition in [1] is -4.42%; in assay [9] it was -4.09% (inactive); in assay [10], -0.48% (inactive). This compound also yielded a score in [2] of 1.43. Also, the rescue above control in assay [3] worked out at 7.66. The cytochrome c release ratio in assay [4] amounted to 0.63. The compound also gave an inhibition of aggregation in assay [5] of 56.8%. In addition, the glutamate uptake change in [6] turned out to be 6.14%. Besides, the aggregation suppression score in assay [7] came to 1.06. For the same compound, the survival in assay [18] was 6 (inactive). Besides, the results for the fluorescence ratio in assay [8] and in assay [11] were 0.97 (inactive) and 0.93 (inactive), respectively. Also, the mean signal in assay [12] is 221 (inactive). Besides, the z-score in assay [13] was 0.18 (inactive) and 0.17 (inactive). For the same compound, the log fold change Tl+ flux in assay [14] is 0.041 (inactive); in assay [15] it was 0.00535 (inactive); in assay [16], 0.0129 (inactive); in [17] it was 0.0141 (inactive).
Regarding `C[C@H](CS)C(=O)N1CCC[C@H]1C(=O)O`, the inhibition in assay [1] was 11.5%. Moreover, the score in assay [2] is 1.09. For the same compound, the rescue above control in assay [3] is -12.7. Besides, the cytochrome c release ratio in assay [4] was determined as 0.82. Moreover, the inhibition of aggregation in assay [5] came to 37.2%. The glutamate uptake change in assay [6] is -3.95%. In assay [7], this compound yielded an aggregation suppression score of 1.08. In addition, the mean signal in assay [12] is 261 (inactive). Also, the z-score in [13] is 0.49 (inactive) and 0.465 (inactive) and -0.54 (inactive). The log fold change Tl+ flux was -0.0696 (inactive) in [14], 0.0146 (inactive) in [15], -0.00777 (inactive) in [16] and 0.0231 (inactive) in assay [17].
Take `Nc1ccc(S(=O)(=O)c2ccc(N)cc2)cc1`: the results for the inhibition in assay [1], in [9] and in assay [10] were 2.36%, -3.18% (inactive) and 0.29% (inactive), respectively. The score in [2] stood at 0.97. In [3], this compound yielded a rescue above control of 9.67. The cytochrome c release ratio in [4] is 0.87. This compound had an inhibition of aggregation in [5] of 66.2%. Further, the glutamate uptake change in [6] was -16.9%. Moreover, the aggregation suppression score in assay [7] stood at 1.25. Also, the survival in assay [18] was 11.6 (inactive). In addition, the fluorescence ratio in assay [8] was 0.97 (inactive); in assay [11], 0.95 (inactive). In assay [12], the mean signal was 228 (inactive). For the same compound, in assay [13], the z-score is -0.16 (inactive). In addition, the log fold change Tl+ flux in assay [14] is -0.00845 (inactive); in assay [15], 0.0288 (inactive); in assay [16] it was -0.0181 (inactive); in assay [17], -0.0232 (inactive).
For the compound `CCCCC1=NC2(CCCC2)C(=O)N1Cc1ccc(-c2ccccc2-c2nn[nH]n2)cc1`, the parasite load remaining in assay [19] was 50.9% (inactive) and 54.9% (inactive) and 98.2% (inactive). Also, the viability in assay [19] is 86.5% and 93.9% and 73.1%. The fluorescence ratio in assay [8] is 1.06 (inactive); in assay [11] it was 1.03 (inactive). The inhibition in [9] was -3.56% (inactive); in [10] it was 3.75% (inactive). The mean signal in assay [12] is 269 (inactive). Moreover, in [13], the z-score was 1.65 (inactive). The log fold change Tl+ flux in assay [14] was 0.0995 (active); in assay [15] it was 0.0736 (inactive); in [16] it was 0.051 (inactive); in assay [17], 0.0476 (inactive).
As for `CCCNC(=O)NS(=O)(=O)c1ccc(Cl)cc1`, the inhibition in assay [1] was 10.9%; in [9], -2.27% (inactive); in [10], 1.05% (inactive). In assay [2], this compound had a score of 1.66. In assay [3], the rescue above control is -4.58. The cytochrome c release ratio in [4] was 1.77. The compound further returned an inhibition of aggregation in assay [5] of 91%. The glutamate uptake change in assay [6] is -12.9%. Also, the aggregation suppression score in assay [7] is 1.38. Further, the survival in assay [18] was 13.6 (inactive). Further, the figures for the fluorescence ratio in assay [8] and in assay [11] were 0.93 (inactive) and 0.96 (inactive), respectively. For the same compound, the mean signal in assay [12] is 243 (inactive). Besides, the z-score in assay [13] was 0.8 (inactive) and 0.135 (inactive). Moreover, the log fold change Tl+ flux in [14] is 0.0557 (inactive); in assay [15], 0.0279 (inactive); in assay [16], 0.017 (inactive); in [17], -0.0244 (inactive).
As to `Cc1nc2ccccn2c(=O)c1CCN1CCC(C(=O)c2ccc(F)cc2)CC1`, the survival in [18] is 8.08 (inactive). Further, the results for the fluorescence ratio in assay [8] and in assay [11] were 0.95 (inactive) and 0.93 (inactive), respectively. Besides, the inhibition in [9] is 5.94% (inactive); in assay [10] it was 3.75% (inactive). Further, in assay [12], the mean signal was 234 (inactive). In addition, the z-score in [13] was -1.02 (inactive) and -0.645 (inactive). Also, the log fold change Tl+ flux in assay [14] is 0.0396 (inactive); in assay [15] it was 0.0319 (inactive); in assay [16] it was -0.0285 (inactive); in assay [17], 0.00703 (inactive).
As to `CN(C)CCCN1c2ccccc2CCc2ccccc21`, the inhibition in assay [1] is -29.3%. Also, the score in [2] was 1.28. In assay [3], the rescue above control amounted to 5.01. The cytochrome c release ratio in assay [4] is 1.3. Further, the inhibition of aggregation in assay [5] amounted to 41%. For the same compound, the glutamate uptake change in assay [6] came to 5.43%. Besides, the aggregation suppression score in assay [7] turned out to be 1.2. Moreover, the survival in [18] is 8.08 (inactive). The mean signal in assay [12] was 235 (inactive). In assay [13], the z-score was -0.9 (inactive) and -0.525 (inactive) and -0.59 (inactive). Besides, the log fold change Tl+ flux in assay [14] is 0.0217 (inactive); in assay [15] it was 0.133 (active); in assay [16], 0.109 (inactive); in assay [17], 0.0178 (inactive).
For the compound `CCN(CC)CCOC(=O)C1(C2CCCCC2)CCCCC1`, the inhibition was -0.16% in [1], -3.18% (inactive) in assay [9] and 4.1% (inactive) in [10]. In [2], this compound gave a score of 0.92. The rescue above control in assay [3] came out at 8.2. For the same compound, in assay [4], the cytochrome c release ratio is 0.58. Also, the inhibition of aggregation in assay [5] was 78.3%. In assay [6], the glutamate uptake change was -7.11%. This compound also returned an aggregation suppression score in [7] of 1.04. Moreover, the survival in assay [18] was 16.2 (inactive). Besides, the fluorescence ratio in assay [8] is 1.01 (inactive); in [11] it was 0.95 (inactive). In addition, the mean signal in [12] was 236 (inactive). For the same compound, the z-score in assay [13] is -0.95 (inactive) and -0.895 (inactive) and -2.66 (inactive). For the same compound, the log fold change Tl+ flux in assay [14] is -0.0697 (inactive); in assay [15] it was -0.0157 (inactive); in assay [16], 0.0991 (inactive); in assay [17], 0.00259 (inactive).
With `CCCNC(C)C(=O)Nc1ccccc1C` (configuration not stated), the inhibition in assay [1] is 1.52%; in assay [9], -4.09% (inactive); in [10] it was -0.48% (inactive). The score in [2] was found to be 1.18. In [3], this compound registered a rescue above control of -3.71. For the same compound, in [4], the cytochrome c release ratio came to 0.7. In addition, the inhibition of aggregation in assay [5] came out at 74.9%. Also, in [6], the glutamate uptake change is 3.66%. In assay [7], this compound yielded an aggregation suppression score of 1.11. Further, the survival in [18] was 13.5 (inactive). Besides, the fluorescence ratio in [8] is 0.103 (active); in [11], 0.97 (inactive). In assay [12], the mean signal was 270 (inactive). Also, the z-score in [13] is 0.075 (inactive) and 0.325 (inactive) and 0.175 (inactive). Besides, the log fold change Tl+ flux in [14] was 0.00249 (inactive); in assay [15], 0.0146 (inactive); in [16], -0.00233 (inactive); in [17], 0.0338 (inactive).
